Where two headings read alike, the source gives them in different places.
Assays:
Parameters in all cases: species or system human, MV4-11 + K-562 + COLO205 + SK-N-BE2 + OVCAR-8
[1] = system: AURKB; details: read-out: apparent Kd, compound concentrations: 100 nM and 1000 nM (sheet 'Samples'), n = 1
[2] = system: EIF2AK1; details: read-out: apparent Kd, compound concentrations: 100 nM and 1000 nM (sheet 'Samples'), n = 1
[3] = system: STK4; details: read-out: apparent Kd; compound concentrations: 100 nM and 1000 nM (sheet 'Samples'), CATDS: 0.27037703695169801; n = 1
[4] = system: EGFR; details: read-out: apparent Kd, compound concentrations: 100 nM and 1000 nM (sheet 'Samples'), n = 1
[5] = system: HSP90B1; details: read-out: apparent Kd; compound concentrations:100 nM and 1000 nM (sheet 'Samples'); n = 1
[6] = system: MAP2K2; details: read-out: apparent Kd; compound concentrations:100 nM and 1000 nM (sheet 'Samples'); n = 1
[7] = system: MAP2K5; details: read-out: apparent Kd; compound concentrations:100 nM and 1000 nM (sheet 'Samples'); n = 1
[8] = system: PTK6; details: read-out: apparent Kd; compound concentrations:100 nM and 1000 nM (sheet 'Samples'); n = 1
[9] = system: RET; details: read-out: apparent Kd, n = 1
[10] = system: CAMK2B; details: read-out: apparent Kd; compound concentrations: 100 nM and 1000 nM (sheet 'Samples'), CATDS: 1; n = 1
[11] = system: FLT3; details: read-out: apparent Kd, compound concentrations: 100 nM and 1000 nM (sheet 'Samples'), n = 1
[12] = system: PIK3CD; details: read-out: apparent Kd, compound concentrations: 100 nM and 1000 nM (sheet 'Samples'), n = 1
[13] = system: RPS6KA4; details: read-out: apparent Kd; compound concentrations: 100 nM and 1000 nM (sheet 'Samples'), CATDS: 0.19604885233209601; n = 1
[14] = system: DDR1; details: read-out: apparent Kd; compound concentrations: 100 nM and 1000 nM (sheet 'Samples'), CATDS: 9.2997876438350002E-2; n = 1
[15] = system: FLT4; details: read-out: apparent Kd; compound concentrations: 100 nM and 1000 nM (sheet 'Samples'), CATDS: 0.48274666395287902; n = 1
[16] = system: GALK1; details: read-out: apparent Kd; compound concentrations: 100 nM and 1000 nM (sheet 'Samples'), CATDS: 7.3268745996591306E-2; n = 1
[17] = system: LIMK1; details: read-out: apparent Kd, compound concentrations: 100 nM and 1000 nM (sheet 'Samples'), n = 1
[18] = system: MAP4K5; details: read-out: apparent Kd; compound concentrations: 100 nM and 1000 nM (sheet 'Samples'), CATDS: 6.8685970274903196E-2; n = 1
[19] = system: NLK; details: read-out: apparent Kd; compound concentrations: 100 nM and 1000 nM (sheet 'Samples'), CATDS: 6.8663594256603303E-2; n = 1
[20] = system: RIPK2; details: read-out: apparent Kd; compound concentrations: 100 nM and 1000 nM (sheet 'Samples'), CATDS: 0.16558982732925701; n = 1
[21] = system: LIMK2; details: read-out: apparent Kd; compound concentrations: 100 nM and 1000 nM (sheet 'Samples'), CATDS: 0.109376912936183; n = 1
[22] = system: NNT; details: read-out: apparent Kd; compound concentrations: 100 nM and 1000 nM (sheet 'Samples'), CATDS: 8.6496378870903501E-2; n = 1
[23] = system: PDGFRB; details: read-out: apparent Kd; compound concentrations: 100 nM and 1000 nM (sheet 'Samples'), CATDS: 9.2318331607570206E-2; n = 1
[24] = system: TESK2; details: read-out: apparent Kd; compound concentrations: 100 nM and 1000 nM (sheet 'Samples'), CATDS: 9.3788253526120594E-2; n = 1

Cn1cc(-c2ccc3c(c2)CCN3C(=O)Cc2cccc(F)c2)c2c(N)ncnc21 [GSK2603358A]
potency estimated from few doses ([1]; CATDS: 0.35952241449560002): 1280 nM | potency estimated from few doses ([2]; CATDS: 0.39682644993145699): 1070 nM | potency estimated from few doses [3]: 2430 nM

COc1cc2c(Nc3ccc(NC(=O)c4ccccc4)cc3)ncnc2cc1OCCCN1CCOCC1 [GSK301329A]
potency estimated from few doses ([1]; CATDS: 0.55138330390134005): 50.7 nM | potency estimated from few doses ([4]; CATDS: 0.10899892771168): 1470 nM | potency estimated from few doses [5]: 1090 nM | potency estimated from few doses [6]: 1940 nM | potency estimated from few doses [7]: 238 nM | potency estimated from few doses [8]: 487 nM | potency estimated from few doses ([9]; compound concentrations:100 nM and 1000 nM (sheet 'Samples')): 1450 nM

Cc1ccc2c(-c3ccnc(Nc4ccc5c(c4)OCCO5)n3)c(-c3ccc(C(F)(F)F)cc3)nn2n1 [GW832467X]
potency estimated from few doses [10]: 475 nM

O=C1Nc2ccccc2/C1=C1\CCc2cc(O)ccc21 [GR105659X]
potency estimated from few doses ([1]; CATDS: 0.205313587385097): 856 nM | potency estimated from few doses ([11]; CATDS: 0.27070299273409698): 446 nM | potency estimated from few doses ([12]; CATDS: 0.42834866623309398): 199 nM | potency estimated from few doses [13]: 977 nM

Cn1cc(-c2ccc3c(c2)CCN3C(=O)Cc2cc(F)cc(F)c2F)c2c(N)ncnc21 [GSK2634140A]
potency estimated from few doses ([1]; CATDS: 0.49376947402656801): 1300 nM | potency estimated from few doses ([2]; CATDS: 0.50638977254874895): 1240 nM

Cc1c2ccc(N(C)c3ccnc(Nc4cccc(S(N)(=O)=O)c4)n3)cc2nn1Cc1ccccc1.Cc1c2ccc(N(C)c3ccnc(Nc4cccc(S(N)(=O)=O)c4)n3)cc2nn1Cc1ccccc1.Cl.Cl [GW787226A]
potency estimated from few doses ([1]; CATDS: 8.6866554765288095E-2): 941 nM | potency estimated from few doses [14]: 776 nM | potency estimated from few doses [15]: 35.3 nM | potency estimated from few doses [16]: 1650 nM | potency estimated from few doses ([17]; CATDS: 8.69066115858768E-2): 940 nM | potency estimated from few doses [18]: 2130 nM | potency estimated from few doses [19]: 2130 nM | potency estimated from few doses ([12]; CATDS: 0.18116624440708201): 176 nM | potency estimated from few doses ([9]; compound concentrations: 100 nM and 1000 nM (sheet 'Samples'), CATDS: 0.101759373704586): 612 nM | potency estimated from few doses [20]: 209 nM

Nc1ncnc2scc(-c3ccc(NC(=O)Cc4cc(F)ccc4F)cc3)c12.O=C(O)C(F)(F)F [SB-731254-M]
potency estimated from few doses ([1]; CATDS: 0.15442610034884699): 399 nM | potency estimated from few doses ([4]; CATDS: 9.4589689461148804E-2): 1180 nM | potency estimated from few doses ([2]; CATDS: 0.14381895647439999): 457 nM | potency estimated from few doses ([11]; CATDS: 0.410073684021382): 85.2 nM | potency estimated from few doses ([17]; CATDS: 8.0890535197294403E-2): 1910 nM | potency estimated from few doses [21]: 817 nM | potency estimated from few doses [22]: 1530 nM | potency estimated from few doses [23]: 1260 nM | potency estimated from few doses [24]: 1210 nM

— article PMC11062922 (Nature Chemical Biology, 2023)
